The text below walks through data of PubChem BioAssay (NCATS).

A short description of assay [1]: qHTS for Inhibitors of the Functional Ribonucleoprotein Complex (vRNP) of Lassa (LASV) Arenavirus: LASV Primary Screen - GLuc reporter signal (AID 1347082; calls by dose curve; tested in HEK293 reporter line; further: nearly all actives have a fitted effect of over 60% in size).
Assay [2] in a line: qHTS for Inhibitors of the Functional Ribonucleoprotein Complex (vRNP) of Lassa (LASV) Arenavirus: Viability assay - alamar blue signal for LASV Primary Screen (AID 1347083; calls by dose curve; tested in HEK293 reporter line; further: nearly all actives have a fitted effect of over 80% in size). A general note: qHTS replaces the single test concentration by a dilution series.
Assay [3] can be described thus: qHTS for Inhibitors of the Functional Ribonucleoprotein Complex (vRNP) of Lymphocytic Choriomeningitis Arenaviruses (LCMV): Viability assay - alamar blue signal for LCMV Primary Screen (AID 1347085; calls by dose curve; tested in HEK293 reporter line; further: nearly all actives have a fitted effect of over 80% in size).
For assay [4], the target named is Nucleoprotein (Lymphocytic choriomeningitis virus (strain Armstrong)) (UniProt P09992). In words: qHTS for Inhibitors of the Functional Ribonucleoprotein Complex (vRNP) of Lymphocytic Choriomeningitis Arenaviruses (LCMV): LCMV Primary Screen - GLuc reporter signal (AID 1347086). Further: nearly all actives have a fitted effect of over 70% in size.
Nucleoprotein (Lymphocytic choriomeningitis virus (strain Armstrong)), sequence (P09992 whole entry, looked up): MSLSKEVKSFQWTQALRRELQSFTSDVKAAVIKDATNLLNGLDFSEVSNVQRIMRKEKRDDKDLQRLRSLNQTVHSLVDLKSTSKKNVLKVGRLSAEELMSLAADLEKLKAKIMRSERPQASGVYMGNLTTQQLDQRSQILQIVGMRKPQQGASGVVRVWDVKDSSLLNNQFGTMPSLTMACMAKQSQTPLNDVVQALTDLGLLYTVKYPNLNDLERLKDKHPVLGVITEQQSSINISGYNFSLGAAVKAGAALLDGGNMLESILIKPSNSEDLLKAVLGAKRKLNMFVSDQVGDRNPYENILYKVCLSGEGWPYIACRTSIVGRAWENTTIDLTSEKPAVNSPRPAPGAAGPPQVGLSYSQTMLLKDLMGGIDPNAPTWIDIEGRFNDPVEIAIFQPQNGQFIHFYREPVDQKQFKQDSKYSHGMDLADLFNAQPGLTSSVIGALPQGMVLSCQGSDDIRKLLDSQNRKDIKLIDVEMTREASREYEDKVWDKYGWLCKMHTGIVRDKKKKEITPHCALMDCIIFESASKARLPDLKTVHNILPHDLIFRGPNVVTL

Records with an inconclusive call do not appear. Unmarked numbers belong to inactive results. Activity calls are given as the source filed them. Unless noted, the call rests on the fitted dose curve.
Potency means the concentration at half of the fitted maximal effect.

Consider `CC1(C)OC2CC3C4CC(F)C5=CC(=O)C=CC5(C)C4C(O)CC3(C)[C@]2(C(=O)CO)O1` (stereo not given in full), for which the Potency entry in assay [1], in assay [2], in assay [3] and in assay [4] was “inactive” each time.

As to `CCNc1nc(N)nc(Cl)n1`, the Potency result in assay [1], in assay [2], in assay [3] and in assay [4] was “inactive” throughout.

Consider `C/C=C(/C)C(=O)OC(C)(C)[C@@H]1Cc2c(ccc3ccc(=O)oc23)O1`, for which the Potency result in assay [1], in assay [2], in assay [3] and in assay [4] was “inactive” in each case.

As to `c1ccc(-c2ccc3ccccc3n2)cc1`, the Potency entry in assay [1], in assay [2], in assay [3] and in assay [4] was “inactive” in each case.

Regarding `CC/C=C\CCOC(=O)CC`, the Potency result in assay [1], in assay [2], in assay [3] and in assay [4] was “inactive” throughout.

Turning to `CC(=O)O[C@@H]1[C@H]2CC[C@@H]3[C@]1(C[C@@H](OC(C)=O)[C@@]1(O)C([C@@H]4O[C@@H]4C1(C)C)[C@]3(C)O)C[C@@]2(C)O` (stereo not given in full), the Potency result in assay [1], in assay [2], in assay [3] and in assay [4] was “inactive” each time.

For `CCCCCC1C(=O)CCC1CC(=O)OC` (stereo not given), the Potency result in assay [1], in assay [2], in assay [3] and in assay [4] was “inactive” throughout.

For the molecule `N[C@@H](CSS(=O)(=O)O)C(=O)O`, the Potency result in assay [1], in assay [2], in assay [3] and in assay [4] was “inactive” throughout.

Consider `CO[C@H]1C=CO[C@@]2(C)Oc3c(C)c(O)c4c(O)c(c(C=NN5CCN(C)CC5)c(O)c4c3C2=O)NC(=O)C(C)=CC=C[C@H](C)[C@H](O)[C@@H](C)[C@@H](O)[C@@H](C)[C@H](OC(C)=O)[C@H]1C`, for which the Potency result in assay [1], in assay [2], in assay [3] and in assay [4] was “inactive” in each case.

As to `C[C@@H](Cc1cc2c(c(C(N)=O)c1)N(CCCO)CC2)NCCOc1ccccc1OCC(F)(F)F`, the Potency result in assay [1], in assay [2], in assay [3] and in assay [4] was “inactive” in each case.

Regarding `CCOC(=O)Cc1ccccc1`, the Potency result in assay [1], in assay [2], in assay [3] and in assay [4] was “inactive” throughout.

Take `Cc1cc(OCCCc2c(C(=O)O)n(Cc3cccnc3)c3c(-c4c(COc5ccc(N6CCN([S+](C)(=O)[O-])CC6)cc5)nn(C)c4C)cccc23)cc(C)c1Cl`: the Potency result in assay [1], in assay [2], in assay [3] and in assay [4] was “inactive” in each case.

In the case of `CC1(C)CC(=O)CC(C)(C)N1`, the Potency result in assay [1], in assay [2], in assay [3] and in assay [4] was “inactive” in each case.

As to `COc1ccc(C(=O)OC2CC[C@@]3(C)C4CCC5[C@]6(O)C[C@H](O)[C@@]7(O)C(CN8CC(C)CCC8[C@@]7(C)O)[C@]6(O)C[C@@]53O[C@]24O)cc1OC` (stereo not given in full), the Potency result in assay [1], in assay [2], in assay [3] and in assay [4] was “inactive” each time.

As to `CC/C=C\CCOC(=O)c1ccccc1`, the Potency entry in assay [1], in assay [2], in assay [3] and in assay [4] was “inactive” each time.

Take `Cc1ccc(-c2ccccc2)cc1`: the Potency result in assay [1], in assay [2], in assay [3] and in assay [4] was “inactive” in each case.

`C[C@@H](O)[C@H]1O[C@]2(C)CCC[C@H]1O2`: the Potency entry in assay [1], in assay [2], in assay [3] and in assay [4] was “inactive” each time.

For the molecule `Cc1c(O)c2ccccc2oc1=O`, the Potency result in assay [1], in assay [2], in assay [3] and in assay [4] was “inactive” throughout.

Consider `COc1cc2cc(Oc3ccc4ccc(=O)oc4c3)c(=O)oc2cc1OC(C)=O`, for which the Potency result in assay [1], in assay [2], in assay [3] and in assay [4] was “inactive” throughout.

In the case of `COC(=O)[C@@H]1CC2=CC(=O)CC[C@]2(C)[C@@]23O[C@@H]2C[C@@]2(C)[C@H](CC[C@@]24CCC(=O)O4)[C@@H]13`, the Potency result in assay [1], in assay [2], in assay [3] and in assay [4] was “inactive” throughout.

`O=C(c1ccc2c(c1)OCCO2)N1CCCCC1`: the Potency entry in assay [1], in assay [2], in assay [3] and in assay [4] was “inactive” throughout.

With `CCCCCCCCCCCCC`, the Potency result in assay [1], in assay [2], in assay [3] and in assay [4] was “inactive” each time.

For `CS[C@H]1SC[C@@H]2C(=O)N(C)[C@H](C(C)C)C(=O)OC[C@H](NC(=O)c3cnc4ccccc4n3)C(=O)N[C@H](C)C(=O)N(C)[C@@H]1C(=O)N(C)[C@H](C(C)C)C(=O)OC[C@H](NC(=O)c1cnc3ccccc3n1)C(=O)N[C@H](C)C(=O)N2C`, the Potency is 61.1 nM (active) in assay [1], 10.9 nM (active) in assay [2], 6.1 nM (active) in assay [3] and 17.2 nM (active) in assay [4].

`CC(C)=CCCC(C)C=O` (stereo not given): the Potency entry in assay [1], in assay [2], in assay [3] and in assay [4] was “inactive” throughout.

As for `CC[C@@H]1C=C(C)C[C@H](C)C[C@H](OC)[C@H]2O[C@@](O)(C(=O)C(=O)N3CCCC[C@@H]3C(=O)O[C@H](C(C)=C[C@@H]3CC[C@H](Cl)[C@H](OC)C3)[C@H](C)[C@@H](O)CC1=O)[C@H](C)C[C@H]2OC`, the Potency result in assay [1], in assay [2], in assay [3] and in assay [4] was “inactive” in each case.

Regarding `O=c1cc(-c2ccccc2)oc2cc(O)ccc12`, the Potency result in assay [1], in assay [2], in assay [3] and in assay [4] was “inactive” in each case.

As for `CC1=CC(=O)O[C@@H]1[C@@]1(C)C[C@H]2OC(=O)C[C@H]3[C@@H](C)C(=O)C(O)=C1[C@@]23CO`, the Potency result in assay [1], in assay [2], in assay [3] and in assay [4] was “inactive” in each case.

Consider `Cc1c(-c2cccc3c(CCCOc4cccc5ccccc45)c(C(=O)O)n(Cc4cccnc4)c23)c(COc2ccc(N3CCN([S+](=O)([O-])N(C)C)CC3)cc2)nn1C`, for which the Potency entry in assay [1], in assay [2], in assay [3] and in assay [4] was “inactive” throughout.

For `CC(=O)O[C@H]1C[C@@H]2CC[C@H]3[C@H]4C[C@H]([N+]5(C)CCCCC5)[C@@H](OC(C)=O)[C@@]4(C)CC[C@@H]3[C@@]2(C)C[C@H]1N1CCCCC1`, the Potency result in assay [1], in assay [2], in assay [3] and in assay [4] was “inactive” each time.

Consider `COc1ccc2c(c1)C(=O)CC(c1ccc(OC)c(OC)c1)O2` (stereo not given), for which the Potency result in assay [1], in assay [2], in assay [3] and in assay [4] was “inactive” in each case.
